Results reported in ChEMBL document CHEMBL3988442, “University of Dundee, Small-Polar-MMV Screening Library” (2021).
About 13,000 (27%) of roughly 48,000 compounds showed an effect of 50% or more. Some of the results follow.

tested on: Wolbachia pipientis; assay: Anti-Wolbachia Cell-Based Screen; assay type: functional; set-up: scale not given: in the data most compounds retested in dose-response had high values; conditions: 5 µM

| SMILES | Percent Effect |
| --- | --- |
| CCCc1noc(CCC(=O)NC(C)c2nnc3n2CCCCC3)n1 (stereo not given) | -7.808% |
| Fc1cccnc1N1CCC(NCc2cccc3cn[nH]c23)C1 (stereo not given) | 4.996% |
| CC(NC(=O)NCCNc1cnccn1)c1cccs1 (stereo not given) | 5.831% |
| CC(C)CN1CCCn2nc(CNC(=O)NC(C)(C)C)cc2C1 | -2.187% |
| Cc1cc(C)c2nc(CN3CCC(N4CCOCC4)CC3)cc(O)c2c1 | -11.95% |
| CN1CCCN(S(=O)(=O)c2cn(C)cn2)c2cc(Cl)ccc21 | -2.244% |
| O=C1CC[C@H](C(=O)N(Cc2cccc(Br)c2)C2CC2)N1 | 5.086% |
| CO[C@H]1CC[C@H]2[C@H]1OCCN2CCOCc1ccccc1.O=C(O)C(F)(F)F | -1.824% |
| CCS(=O)(=O)N(C)CC(=O)Nc1ccc(Br)cn1 | 11.17% |
| Cc1cc(C2CCCN2CCCc2nc3ccccc3o2)on1 (stereo not given) | 8.097% |
| CS(=O)(=O)NCCC(=O)N1CCC(Cc2ccc(CO)cc2)C1 (stereo not given) | 5.18% |
| Cn1cnc(S(=O)(=O)N2CCN(Cc3ccco3)CC2)c1Cl | -3.277% |
| Cc1nnc2n1CCN(Cc1ncc(-c3ccc(Cl)cc3)o1)C2 | -13.18% |
| Cc1nc(CN(C)Cc2nc(-c3sccc3C)oc2C)no1 | -9.354% |
| CN1CCC2(CCN(CC3CC3)CC2)C1=O.O=C(O)C(F)(F)F | -0.5297% |
| O=S(=O)(NCCCn1ccc2ccccc21)N1CCCCC1 | -18.64% |
| Cc1ncc(S(=O)(=O)N(CC(C)C)c2cccc(O)c2)s1 | -3.046% |
| CCC(CO)N(Cc1ccsc1)Cc1c(C)nn(C)c1Cl (stereo not given) | 83.51% |
| Cn1nnnc1SCC1COc2ccccc2O1 (stereo not given) | 100.3% |
| O=C(Nc1ccnc(OC2CCOC2)c1)c1cc(F)ccc1F (stereo not given) | -0.1893% |
| Cn1cnnc1C1CCCN(C(=O)c2ccccc2Cl)C1 (stereo not given) | 1.344% |
| CCN1CC(CN(C)Cc2nc(-c3ccc(F)cc3F)oc2C)CC1=O (stereo not given) | 223.2% |
| Cc1nccn1-c1cc(CNC(=O)CCC2CCCO2)ccn1 (stereo not given) | 10.65% |
| Cc1ccccc1C(=O)Nc1ccc([C@H]2OCC(=O)N(C)[C@@H]2CO)cc1 | -10.53% |
| CCC(C(=O)NCc1ccncc1)N(c1ccccc1)S(C)(=O)=O (stereo not given) | -24.56% |

| SMILES | Percent Effect |
| --- | --- |
| Cn1nc(CNC(=O)C2CCCC2)cc1C1CC1 | -4.336% |
| O=C(C1CCOC1)N1CCC2(CC1)COCCN(Cc1ccncc1)C2.O=C(O)C(F)(F)F.O=C(O)C(F)(F)F (stereo not given) | -2.392% |
| COCCN1CCC(CNC(=O)C2(c3cccc(C)c3)CC2)C1 (stereo not given) | 112.6% |
| CC(C)N(C)Cc1n[nH]c2c1CCN(C(=O)c1ccc[nH]1)C2.O=C(O)C(F)(F)F | 99.94% |
| COC(=O)CC1CCN(C(=O)c2ccc(-n3nnnc3C)cc2)CC1 | 129.7% |
| Cn1nc(C2CCCNC2)c2c(C(=O)NC3CC3)cc(C3CC3)nc21 (stereo not given) | 121.4% |
| CCCC1(CO)CCCN(C(=O)CN2CCN(CC)CC2)C1 (stereo not given) | 98.5% |
| CCC(CNC(=O)c1ccc(F)cc1F)N1CCc2ccccc2C1 (stereo not given) | 10.38% |
| CCCC(=O)N1CCc2nc3cc(OC)c(OC)cc3c(=O)n2CC1 | 121.4% |
| CNCc1n[nH]c(=O)n1-c1ccccc1Oc1ccccc1 | -7.871% |
| CCC[C@H]1CN(CCS(C)(=O)=O)C[C@@H]1NC(=O)c1ccn(C)n1 | -3.531% |
| Cn1nc2c(cc1=O)CN(CC(=O)NC1CCCCNC1=O)CC2 (stereo not given) | 4.736% |
| CNS(=O)(=O)CCn1cc(-c2ccc(NC(C)=O)cc2)nn1 | -17.97% |
| CC(C)CN(CC(O)c1ccccc1)C(=O)NC(C)C (stereo not given) | 126.3% |
| CCc1nsc(N2CCN(CC(=O)NCc3cccnc3)CC2)n1 | 5.46% |
| O=C(Nc1cccc(OCc2cccc(F)c2)c1)C1COCCO1 (stereo not given) | -8.331% |
| COCC(=O)NC[C@H]1CC[C@H](c2ccnc3ncnn32)CC1 | 112% |
| CN(C)S(=O)(=O)c1ccc(CSCC(=O)NC(C)(C)C)o1 | -7.197% |
| COC(=O)N1CCCCC1C(=O)N1CCCN(c2ccnc(C)c2)CC1 (stereo not given) | 2.606% |
| CN1C[C@@H](O)[C@]2(CCN(C(=O)c3ccccc3)C2)S1(=O)=O | 126.2% |
| CC(C)NC(=O)Nc1ccc2c(c1)ncn2CC(=O)NCCN(C)C | 117% |
| CN1CCC(N(C)C[C@H]2CC[C@@H](Cc3cccc(CO)c3)O2)CC1 | -29.03% |
| CCCNC(=O)c1nc2c(o1)CN(C(=O)CN(C)C)C2 | 2.652% |
| CCOc1ccc(S(=O)(=O)NCc2cccnc2N(C)C)cc1 | -21.99% |
| CC(C)C1CN(S(C)(=O)=O)CCCN1Cc1ccc(F)cc1 (stereo not given) | 3.687% |
